36 compounds from paper PMC5540273 (PLoS ONE, 2017) can be followed below.
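Also: KINOMEscan kinase panel screen.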

The first assay concerns CAMK1. To be noted: concentration: 1 μM, replicates: in singlicate; n = 1.
Regarding `CC(C)N1CCC(n2cnc(-c3ccc(F)cc3)c2-c2ccnc(N)n2)CC1` [SB-223132], the “%Inh” value is 0%.
With `Nc1n[nH]c2nnc(-c3ccccc3)cc12` [SB-517389], the “%Inh” value is reported as 15%.
For `C[C@H]1CC[C@@H](C(=O)Nc2ccccc2)CN1c1cc(-c2ccc3c(N)n[nH]c3c2)nc(N)n1` [GSK2283293], the “%Inh” value stood at 11%.
Regarding `CN1CCC(n2cnc(-c3ccc(F)cc3)c2-c2ccnc(NC3CCNCC3)n2)CC1` [SB-229482], the “%Inh” value came to 0%.
The same measure, in the same setting: the same measure for `Fc1cccc(COc2ccc(Nc3ncnc4sc(-c5ccc[nH]5)cc34)cc2Cl)c1` [GW707818]: 25%.
As for `O=C(Nc1ccccc1F)NC1CCN(c2ccnc(Nc3ccc(F)cc3)n2)C1` (stereo not drawn) [GSK1379722], the “%Inh” value came to 0%.
With `Clc1ccc(-c2cc(-c3c[nH]nc3-c3ccccn3)ccn2)cc1` [GW681251], the “%Inh” value turned out to be 0%.
`COc1cc2ncnc(Nc3ccc(OCc4ccccc4Br)c(Cl)c3)c2cc1OC.Cl` [GI261590]: the “%Inh” value came to 12%.
Same read-out and setting: the same measure for `Cl.Cl.c1ccc(-c2cc3ccncc3cc2OC2CCNCC2)cc1` [GSK1122999]: 3%.

The next assay concerns CAMK2A. Conditions: concentration: 1 μM, replicates: in singlicate; n = 1.
As for `Oc1ccc2ncnc(Nc3ccc(OCc4ccccc4)cc3)c2c1` [GI262866], the “%Inh” value is reported as 0%.
In the case of `FC(F)(F)c1ccc(-c2cc(-c3c[nH]nc3-c3ccccn3)ccn2)cc1` [GW599550], the “%Inh” value stood at 0%.
Still for that read-out and setting: the same measure for `CCc1nc(-c2cccc(C)c2)c(-c2ccnc(NC(=O)c3ccccc3)c2)s1`: 4%; for `CN1c2ccc(-c3ccc(C(=O)NCCO)cc3)cc2-c2[nH]ncc2S1(=O)=O`: 67%.
Still for that read-out and setting: the same measure for `O=C(c1ccc(-c2cc(-c3c[nH]nc3-c3ccccn3)ccn2)cc1)N1CCCC1` [GW792479]: 1%; for `COc1ccc(-c2oc3ncnc(N)c3c2-c2ccc(OC)cc2)cc1` [SB-589132]: 0%; for `CCc1nc(-c2cccc(N(C)S(=O)(=O)c3ccccc3)c2)c(-c2ccnc(Nc3ccc(N4CCN(C(C)=O)CC4)nc3)n2)s1` [GSK1645895]: 0%.
The same measure, in the same setting: the same measure for `Fc1cccc(COc2ccc(Nc3ncnc4cc[nH]c34)cc2Cl)c1`: 27%; for `Cl.c1ccc(Cn2ncc3cc(Nc4ncnc5ccccc45)ccc32)cc1` [GW273749]: 2%.
For the compound `COC(=O)c1cccc(NC(=O)NCCNc2ccnc(Nc3ccc(F)cc3)n2)c1` [GSK1379883], the “%Inh” value is on record as 0%.
Take `Cl.c1ccc(Cn2ccc3cc(Nc4ncnc5ccccc45)ccc32)cc1` [GW275568]: the “%Inh” value turned out to be 9%.
Same read-out and setting: the same measure for `COc1ccc(Nc2nccc(N3CCC(NC(=O)c4cccc(NC(C)=O)c4)C3)n2)cc1` (stereo not drawn) [GSK1379732]: 0%.
With `Nc1nccc2scc(-c3ccc4c(c3)CCN4C(=O)Cc3cc(F)ccc3F)c12` [GSK2587663], the “%Inh” value is on record as 0%.
Take `Fc1ccc(Nc2nccc(-c3c(-c4ccc(Cl)cc4)nn4ncccc34)n2)cc1F` [GW829058]: the “%Inh” value is 16%.
As for `CS(=O)(=O)CCNCc1ccc(-c2ccc3ncnc(Nc4ccc(OCc5ccccc5)c(Cl)c4)c3c2)o1.Cl` [GW574783], the “%Inh” value was 0%.
For `Cn1ccc2ncnc(Oc3ccc(NC(=O)Nc4cccnc4)c(Cl)c3)c21`, the “%Inh” value stood at 0%.
Still for that read-out and setting: the same measure for `COc1ccc(NC(=O)c2ccc(-c3cc(-c4nnc(C)o4)ccc3C)cc2)cc1` [GW595885]: 0%.
The same measure, in the same setting: the same measure for `NC(=O)c1sc(-n2cnc3ccccc32)cc1OCc1ccccc1F` [GSK1024306]: 0%; for `Fc1ccc(-c2ncn(CCCNCc3ccccc3)c2-c2ccncc2)cc1`: 21%; for `CCC(CC)(CC)n1cnc2c(N)ncnc21` [SKF-97620]: 0%.
Turning to `N#Cc1ccc(Oc2ccc(Nc3ncnc4cc[nH]c34)cc2Cl)cc1`, the “%Inh” value is 21%.
As to `O=C(Nc1n[nH]c2nc(-c3ccco3)c(Br)cc12)c1ccc(CN2CCCC2)cc1.O=C(O)[C@H](O)[C@@H](O)C(=O)O` [SB-742352], the “%Inh” value was determined as 2%.
The same measure, in the same setting: the same measure for `COc1ccc(-c2nc3n(c2-c2ccncc2)CCC3)cc1` [SKF-104493]: 0%; for `O=C(NCCCN1CCCC1=O)c1cnc(NCc2cc(Cl)ccc2Cl)nc1NC1CCNCC1`: 0%; for `O=C(Nc1ccccc1)Nc1ccc(Oc2ccc3nccn3n2)cc1`: 0%.
As for `CCCc1ccc(S(=O)(=O)NC2CCN(c3ccnc(Nc4ccc(OC)cc4)n3)C2)cc1` (stereo not drawn) [GSK1379737], the “%Inh” value came out at 0%.
Consider `COC(=O)c1c(-c2ccccc2)c2cc(Cl)ccc2c(=O)n1Cc1ccc(S(C)(=O)=O)cc1`, for which the “%Inh” value came out at 0%.
